Measured values from PubChem BioAssay AID720514 (Broad Institute, 2013).
Screen size: about 2,100 compounds; about 300 (14%) were called active. About 2% were inconclusive and are not listed.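 The calls were made as follows: active = every replicate test run called active, with the signal falling and half-maximal concentration within twice the top valid dose; inconclusive = the replicate test runs disagree in their calls; inactive = every test run inactive, including effects in the opposite direction.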 These entries were drawn from the full list. Potency and affinity values are given separately.

Test: inhibitors of PGC1a acetylation in cells, dose response, cell-based, cherry-picked samples (AID 720514);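 also: actives lower the acetylation signal so they count as inhibitors of PGC1a acetylation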
Settings: U2OS PGC1a acetylation, AlphaLISA, overnight; series mostly up to 19.5 µM

outcome, inactive:
C=C/C=C/[C@@H]1C(=C)CN2[C@H]1[C@H](Cc1ccccc1)OC(=O)[C@@H]2Cc1ccccc1
O=C(NCCC(c1ccccc1)c1ccccc1)c1ccc(Br)o1
CC(C)[C@H](C)NC(=O)N(C)C[C@H]1OCc2ccccc2-c2c(n(C)c3ccccc23)C(=O)N([C@H](C)CO)C[C@H]1C
COc1ccc2c(c1)CCc1c(C(=O)NCCCn3ccnc3)noc1-2
Cc1ccc(S(=O)(=O)N[C@@H]2C=C[C@H](CC(=O)NCCN3CCCCC3)O[C@@H]2CO)cc1
CCCCC(=O)Nc1ccc(C(=O)NCCCn2ccnc2)cc1
OC[C@H]1O[C@@H](n2cnc3c(NCc4ccco4)ncnc32)[C@H](O)[C@@H]1O
O=C(Nc1ccc(F)cc1)N1CCCCN2[C@@H](CO)[C@@H](c3ccc(C#Cc4ccccc4)cc3)[C@@H]2C1
O=C(Nc1ccccc1F)N1CCCCN2[C@H](CO)[C@H](c3ccc(C#Cc4ccccc4)cc3)[C@H]2C1
O=C(Nc1ccc(F)cc1)N1CCN(c2nc3ccccc3s2)CC1
O=c1[nH]nc(SCCS(=O)(=O)c2ccc(F)cc2)n1-c1ccccc1
Cc1cc(C)cc(N(CC(=O)NC2CC3CCC2C3)S(C)(=O)=O)c1 (stereo not given)
O=C(CN1CCC(N2CCCCC2)CC1)N1CCCc2ccccc21
CCCc1cc2c(cc1N(C)S(=O)(=O)c1ccccc1)OCO2
Cc1ccc(NC(=O)CN2CCC(NC(=O)Cc3ccccc3)CC2)c(C)c1
O=C(Nc1ccccc1-c1ccccc1)NC1CC2CCCC(C1)N2Cc1ccc(F)cc1 (stereo not given)
Cc1nn2c(NCCCN3CCOCC3)c3c(nc2c1-c1ccccc1)CCC3
COC(=O)c1cc2ccsc2n1CC(=O)Nc1cc(Cl)ccc1OC
O=C(Cn1nc(C(=O)O)c2ccccc2c1=O)Nc1cccc(Br)c1
Cc1ccc(/C(N)=N/OC(=O)c2ccco2)cc1
CCCCN(CCCC)S(=O)(=O)c1ccc2oc(C(=O)N3CCOCC3)c(C)c2c1
COC(=O)[C@@]1(C)[C@H]2C(=O)N(Cc3ccccc3)C(=O)[C@H]2[C@H]2CN=C(SCC3CC3)N21
COc1ccc(-n2c(=O)c3c4c(sc3n3c(=S)[nH]nc23)CCC4)cc1
CCOc1ccc(NC(=O)CN2CCC(n3cnc4cc(F)ccc43)CC2)cc1
CO[C@@H](C(=O)N(C)C[C@H]1OCc2ccccc2-c2c(n(C)c3ccccc23)C(=O)N([C@H](C)CO)C[C@H]1C)c1ccccc1
